# Assay results taken from PubChem BioAssay (NCATS).
# Several values for one entry are separate records, joined by “and”; a condition that tells them apart may be missing. Equal values may be shown once. Results filed as inconclusive are left out. A call without a number means that no potency is given here. Activity calls are given as the source filed them. Unless noted, the call rests on the fitted dose curve; in most records, active means well fitted curve in the direction sought with a large enough effect; inconclusive means small, poorly fitted or top-dose-only effect, or another doubt; inactive means no such curve, though single readings can be large; an effect the other way counts as inactive or inconclusive.
# How the values were obtained:
# [1] = qHTS Assay for Lipid Storage Modulators (AID 1519; calls by dose curve); details: Drosophila S3 cells, BODIPY lipid droplet/cell ratio, laser cytometry, cells loaded with oleic acid
# In short: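 Cells seeded at 5,000 per well were treated with compounds over a concentration series and loaded with oleic acid (400 uM, as added). Lipid droplet fluorescence (488 nm excitation, 500-530 nm channel) was read by laser-scanning cytometry and normalized to 20 uM Triacsin C.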
# [2] = molecular target: alpha-glucosidase (Oryza sativa, rice) (UniProt Q653V4); test: Counterscreen for Glucocerebrosidase Inhibitors: qHTS Assay for Rice alpha-Glucosidase at pH 5.0 (AID 997); details: rice alpha-glucosidase enzyme activity; series mostly up to 76.9 µM
# In short: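 Rice alpha-glucosidase (4 nM final) with 400 uM 4-methylumbelliferyl-alpha-D-glucopyranoside in citrate buffer pH 5.0, 20 min at room temperature, stopped at pH 10; fluorescence 365/440 nm, compounds 0.7 nM–77 uM, AC50 from Hill fits.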
# [3] = molecular target: DNA repair nuclease/redox regulator APEX1 (Homo sapiens) (UniProt P27695); test: qHTS Validation Assay for Inhibitors of the Human Apurinic/apyrimidinic Endonuclease 1 (APE1) (AID 1705; further: potency means the concentration at half of the fitted maximal effect;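 on activity change, negative = inhibition: TAMRA fluorescence gain over two minutes as APE1 cuts a quenched THF abasic duplex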); details: purified APE1 endonuclease activity, fluorescence, titration; series mostly up to 57.1 µM
# DNA repair nuclease/redox regulator APEX1 (Homo sapiens), sequence (P27695 whole entry, looked up): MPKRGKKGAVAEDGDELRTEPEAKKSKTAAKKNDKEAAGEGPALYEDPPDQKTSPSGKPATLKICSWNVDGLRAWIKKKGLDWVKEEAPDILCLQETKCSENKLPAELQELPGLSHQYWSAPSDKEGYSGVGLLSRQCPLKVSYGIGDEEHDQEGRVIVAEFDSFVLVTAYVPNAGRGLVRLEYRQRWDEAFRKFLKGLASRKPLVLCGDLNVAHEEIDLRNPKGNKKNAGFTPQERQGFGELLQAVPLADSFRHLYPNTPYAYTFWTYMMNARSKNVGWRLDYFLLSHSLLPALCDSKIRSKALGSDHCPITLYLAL
# In short: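 Endonuclease activity of human APE1 is followed as dequenching when the enzyme incises a tetrahydrofuran abasic site in a short duplex labelled 5'-TAMRA/3'-BHQ-2 (50 nM final), after 15 min enzyme–compound preincubation at room temperature.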
# [4] = Counterscreen for APE1 Inhibitors: Fluorescent Dye Displacement Validation Assay (AID 1707); details: fluorescent dye displacement from DNA; series mostly up to 57.1 µM
# In short: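 Thiazole Orange (250 nM) bound to 50 nM TAMRA-labelled dsDNA with tetrahydrofuran abasic site; displacement by DNA-binding compounds lowers fluorescence. Buffer 50 mM Tris-HCl pH 7.5, 50 mM NaCl, 2 mM MgCl2, 0.01% Tween-20; endpoint read at 480/540 nm.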
# [5] = molecular target: Endonuclease 4 (Escherichia coli (strain K12)) (UniProt P0A6C1); test: Counterscreen for APE1 Inhibitors: qHTS Validation Assay for Inhibitors of Endonuclease IV (AID 1708); further: potency means the concentration at half of the fitted maximal effect; details: E. coli endonuclease IV, DNA cleavage fluorescence; series mostly up to 57.1 µM
# In short: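 2 nM enzyme was preincubated with compounds for 15 min at room temperature in 50 mM Tris-HCl pH 7.5, 50 mM NaCl, 2 mM MgCl2, 1 mM DTT, 0.01% Tween-20. 50 nM THF-abasic TAMRA/BHQ-2 duplex substrate started the reaction.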
# [6] = qHTS for differential inhibitors of proliferation of Plasmodium falciparum line 7G8 (AID 1815); details: Plasmodium falciparum 7G8 proliferation inhibition; series mostly up to 28.7 µM;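 further: parasite growth measured after three days of incubation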; further: potency means the concentration at half of the fitted maximal effect
# [7] = qHTS for differential inhibitors of proliferation of Plasmodium falciparum line GB4 (AID 1816); details: Potency: Plasmodium falciparum GB4 proliferation inhibition; series mostly up to 28.7 µM;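 further: parasite growth measured after 72 h incubation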; further: potency means the concentration at half of the fitted maximal effect
# [8] = qHTS for differential inhibitors of proliferation of Plasmodium falciparum line 3D7 (AID 1876); further: potency means the concentration at half of the fitted maximal effect; details: P. falciparum 3D7 proliferation inhibition; series mostly up to 28.7 µM
# [9] = qHTS for differential inhibitors of proliferation of Plasmodium falciparum line D10 (AID 1877); details: series mostly up to 28.7 µM;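 further: parasites grown with compound for 72 h before DNA staining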; further: potency means the concentration at half of the fitted maximal effect
# [10] = Validation of Assay for Modulators of Lamin A Splicing (AID 1459; active means well fitted curve in the direction sought with a large enough effect in the signal ratio; the % refers to the signal ratio;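 further: cells exposed to compound for two days before reading; ratio rise marks activators and ratio drop marks inhibitors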); details: Lamin A splicing dual RFP/GFP fluorescence reporter; series mostly up to 9.22 µM
# In short: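 Splicing correction is reported by an EGFP-containing lamin A minigene in stably transfected S3 HeLa cells, while DsRed2 controls for viability and nonspecific signal. Cells are exposed to compounds for 48 hrs before the GFP over RFP ratio is taken.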
# [11] = measured here: cell count channel max response
# [12] = measured here: lipid channel max response
Structure (SMILES),"activity change, negative = inhibition ([1]; at 25.7 µM (top of the series))","activity change, negative = inhibition ([1]; at 57.5 µM (top of the series))","max response [1, 11]","max response [1, 12]",outcome [2],Potency [3],Potency [4],Potency [5],Potency [6],Potency [7],Potency [8],Potency [9],outcome [10]
CN(C)C(=N)N=C(N)N,1.15% (inactive),9.29% (inactive),14.6% and 3.67%,15.2% and 21.7%,,,,,,,,,
NCCCCCC(=O)O,-1.59% (inactive),7.83% (inactive) and -0.624% (inactive),-1.8% and 21.2% and -62.4%,-4.61% and 34.1% and -65.3%,inactive,inactive,inactive,inactive,inactive,inactive,inactive,inactive,
NC(CO)C(=O)NNCc1ccc(O)c(O)c1O (stereo unspecified),,13.3% (inactive),25.8%,46.4%,,inactive,inactive,inactive,,inactive,inactive,inactive,inactive
Cc1cnc(C(=O)NCCc2ccc(S(=O)(=O)NC(=O)NC3CCCCC3)cc2)cn1,1.51% (inactive),0.481% (inactive),-0.601% and 30.7%,0.0944% and 30.2%,inactive,inactive,inactive,inactive,inactive,inactive,inactive,inactive,
N[C@@H](Cc1c[nH]c2ccc(O)cc12)C(=O)O,,,,,inactive,inactive,inactive,inactive,inactive,inactive,inactive,inactive,inactive
CCOC(=O)C(C)(C)Oc1ccc(Cl)cc1,,,,,inactive,inactive,inactive,inactive,inactive,inactive,inactive,inactive,inactive
NCCc1cnc[nH]1,,,,,inactive,inactive,inactive,inactive,inactive,inactive,inactive,inactive,inactive
CC(=O)OCC(CCn1cnc2cnc(N)nc21)COC(C)=O,,8.16% (inactive),10.2%,23.5%,,,,,,,,,
COc1cc2nc(N(C)CCCNC(=O)C3CCCO3)nc(N)c2cc1OC (stereo unspecified),,3.93% (inactive),5.38%,20.8%,,,,,,,,,
CC(C)NCC(O)c1ccc(O)c(O)c1 (stereo unspecified),,4.99% (inactive) and 0.312% (inactive) and 1.86% (inactive),14.1% and -2.95% and -6.8%,18.9% and -2.86% and -5.68%,,inactive,inactive,inactive,inactive,,inactive,,inactive
O=C1N(c2ccccc2)c2ccccc2C1(Cc1ccncc1)Cc1ccncc1,,,,,inactive,inactive,inactive,inactive,8.91 µM (active),12.6 µM (active),,,inactive
Cn1cnc2c1c(=O)[nH]c(=O)n2C,-1.11% (inactive),-1.44% (inactive) and 2.73% (inactive),-1.67% and 17.8% and 14.4%,-0.915% and 15.2% and 17.5%,inactive,inactive,inactive,inactive,inactive,inactive,inactive,inactive,inactive
O=C(c1ccc(F)cc1)C1CCN(CCn2c(=O)[nH]c3ccccc3c2=O)CC1,,3.6% (inactive) and 3.32% (inactive),11.4% and 58.6%,27.6% and 62%,inactive,inactive,inactive,inactive,3.16 µM (active),5.62 µM (active),7.08 µM (active),3.98 µM (active),inactive
CN1CCN(C2=Nc3cc(Cl)ccc3Nc3ccccc32)CC1,,,,,inactive,inactive,inactive,inactive,,,,,inactive
Clc1ccc2c(c1)C(N1CCNCC1)=Nc1ccccc1O2,,,,,inactive,inactive,inactive,,7.08 µM (active),5.62 µM (active),,,inactive
CC1COc2c(N3CCN(C)CC3)c(F)cc3c(=O)c(C(=O)O)cn1c23 (stereo unspecified),,6.1% (inactive) and 7.75% (inactive),10.5% and 11.1%,20.7% and 20.3%,,inactive,inactive,inactive,,,,,inactive
CN(C)CCCN1c2ccccc2CCc2ccc(Cl)cc21,-2.54% (inactive),1.94% (inactive),-4.06% and 0.0678%,-5.65% and 2.74%,inactive,inactive,inactive,inactive,5.01 µM (active),5.01 µM (active),10 µM (active),11.2 µM (active),
O=C1c2c(O)ccc(O)c2C(=O)c2c(NCCNCCO)ccc(NCCNCCO)c21,0.282% (inactive),-5.29% (inactive),-20.6% and -20.2%,-20.7% and -20.9%,inactive,2 µM (active),inactive,2 µM (active),1.12 µM (active),1.41 µM (active),0.398 µM (active),1.58 µM (active),
NCCS(=O)(=O)O,,4.96% (inactive) and -0.7% (inactive),-11.2% and -31.9%,15.8% and -31.4%,inactive,inactive,inactive,inactive,inactive,inactive,inactive,inactive,inactive
